# Reference: PubChem BioAssay (NCATS)
# Inconclusive results are not listed. Entries that show only a call come without a potency. Values without a mark were called inactive. Active and inactive are the calls of the source. The call rests on the fitted dose curve; in most records, active means well fitted curve in the direction sought with a large enough effect; inconclusive means small, poorly fitted or top-dose-only effect, or another doubt; inactive means no such curve, though single readings can be large; an effect the other way counts as inactive or inconclusive.
# Columns and labels:
# [1] = Viability qHTS for spleen associated tyrosine kinase inhibitor (SYKi) naive MV4-11 cells (AID 1963823); further: nearly all actives have a fitted effect of over 40% in size; further: potency means the concentration at half of the fitted maximal effect
# In short: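 Seeding of 500 SYKi-naive MV4-11 cells per well onto pre-dispensed compounds preceded a 72 hr incubation at 37 C. Luminescent CellTiter-Glo signal, read after 10 min at room temperature, reflected viable cells.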
# [2] = Cellular viability qHTS for adrenocortical cancer (ACC) cell line SW-13 (AID 1963989); details: SW-13 ACC cells viability, CellTiter-Glo, 48 h; activity (max response): hits give low values; further: nearly all actives have a fitted effect of over 65% in size; further: potency means the concentration at half of the fitted maximal effect;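 on activity (max response): cells grown in serum-free medium with ITS supplement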
# In short: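 IC50 and maximal-response values come from four-parameter logistic fits of titration data. SW-13 cells in serum-free medium received compounds (up to 46 uM final) for 48 h before CellTiter-Glo luminescence.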
# [3] = Cellular viability qHTS for adrenocortical cancer (ACC) cell line NCI-H295R (AID 1963990); further: nearly all actives have a fitted effect of over 60% in size; further: potency means the concentration at half of the fitted maximal effect
# In short: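 Adrenocortical carcinoma cells, suspended at 300 000 cells/mL in serum-free DMEM plus ITS, rested overnight before pin transfer of compound. After two days' incubation, ATP-dependent luminescence was recorded and curve-fitted.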
# [4] = Viability qHTS for spleen associated tyrosine kinase inhibitor (SYKi) drug resistant MV4-11 cells (AID 1963824); further: nearly all actives have a fitted effect of over 35% in size; further: potency means the concentration at half of the fitted maximal effect
# In short: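 SYK inhibitor-resistant MV4-11 AML cells, 500 per well, added to predispensed compounds and incubated 72 hr at 37 C, 5% CO2. Viability measured by CellTiter-Glo luminescence after 10 min at room temperature.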
# [5] = Quantitative highthroughput screen to assess conditional lethalithy of NOMO1 cells grown in RPMI1640 with dialyzed fetal bovine serum (RPMI+ds) (AID 1963877); further: series mostly up to about 46 µM; nearly all actives have a fitted effect of over 30% in size
# In short: (§1)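 Each medium arm—HPLM with 10% dialyzed FBS, or RPMI1640 with 5 mM glucose and 10% untreated or dialyzed FBS—was screened against an 11-point, 3-fold compound titration for 48 h at 37 °C, with CellTiter-Glo luminescence as endpoint.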
# [6] = Quantitative highthroughput screen to assess conditional lethalithy of P12 Ichikawa cells grown in Human Plasma-Like Medium with dialyzed fetal bovine serum (HPLM+ds) (AID 1963879); details: Potency: viability; further: series mostly up to about 46 µM; nearly all actives have a fitted effect of over 35% in size
# In short: as §1
# [7] = Quantitative highthroughput screen to assess conditional lethalithy of P12 Ichikawa cells grown in RPMI1640 with dialyzed fetal bovine serum (RPMI+ds) (AID 1963880); details: Potency: P12-Ichikawa viability; further: nearly all actives have a fitted effect of over 35% in size
# In short: as §1
# [8] = Quantitative highthroughput screen to assess conditional lethalithy of P12 Ichikawa cells grown in RPMI1640 with untreated serum (RPMI+s) (AID 1963881); details: Potency: viability; further: series mostly up to about 46 µM; nearly all actives have a fitted effect of over 35% in size
# In short: as §1
# [9] = Quantitative highthroughput screen to assess conditional lethalithy of NOMO1 cells grown in RPMI1640 with untreated serum (RPMI+s) (AID 1963876); further: nearly all actives have a fitted effect of over 35% in size
# In short: as §1
# [10] = Quantitative highthroughput screen to assess conditional lethalithy of NOMO1 cells grown in Human Plasma-Like Medium with dialyzed fetal bovine serum (HPLM+ds) (AID 1963878); further: nearly all actives have a fitted effect of over 35% in size
# In short: as §1
structure (smiles),measurement,setting,value
COc1ccc(CN2CCNCC2)c(OC)c1OC,Potency,[1],inactive
same,activity (max response),[2],10.4%
same,Potency,[3],inactive
CCN[C@H](C)Cc1cccc(C(F)(F)F)c1,Potency,[1],inactive
same,activity (max response),[2],-4.65%
same,Potency,[3],inactive
O=C(O)c1cc(Oc2ccc(C(F)(F)F)cc2Cl)ccc1[N+](=O)[O-],Potency,[1],inactive
same,Potency,[3],inactive
O=C(O)COc1nc(Cl)c(Cl)cc1Cl,Potency,[1],inactive
same,activity (max response),[2],12.3%
same,Potency,[3],inactive
CN1C2CCC(C)(C)C1CC(OC(=O)C(O)(c1cccs1)c1cccs1)C2 (configuration not stated),Potency,[1],inactive
same,activity (max response),[2],-3.56%
same,Potency,[3],inactive
CC1(C)CC[C@]2(NC(=O)C(C)(F)F)CC[C@]3(C)[C@H](C(=O)C=C4[C@@]5(C)C=C(C#N)C(=O)C(C)(C)[C@@H]5CC[C@]43C)[C@@H]2C1,Potency,[1],3.32 µM (active)
same,Potency,[2],4.47 µM (active)
same,Potency,[3],3.98 µM (active)
C[C@H]1[C@@H]2Cc3ccc(O)cc3[C@@]1(C)CCN2C,Potency,[1],inactive
same,activity (max response),[2],-10.9%
same,Potency,[3],inactive
CC1=C2[C@H]3OC(=O)[C@@H](C)[C@@H]3CC[C@@]2(C)C=CC1=O,Potency,[1],inactive
same,Potency,[3],inactive
COP(=S)(OC)Oc1ccc(S(N)(=O)=O)cc1,Potency,[1],inactive
same,activity (max response),[2],5.57%
same,Potency,[3],inactive
CCOC(=O)c1ncn2c1CN(C)C(=O)c1c(I)cccc1-2,Potency,[1],inactive
same,activity (max response),[2],-2.47%
same,Potency,[3],inactive
Cc1c(N)nc([C@H](CC(N)=O)NC[C@@H](N)C(N)=O)nc1C(=O)N[C@H](C(=O)N[C@@H](C)[C@H](O)[C@@H](C)C(=O)N[C@@H](C(=O)NCCc1nc(-c2nc(C(=O)NCCC[S+](C)C)cs2)cs1)[C@@H](C)O)C(O[C@H]1O[C@H](CO)[C@H](O)[C@@H](O)[C@H]1O[C@H]1O[C@H](CO)[C@@H](O)[C@H](OC(N)=O)[C@@H]1O)c1cnc[nH]1 (some centres not stated),Potency,[1],inactive
same,activity (max response),[2],-30.2%
same,Potency,[3],inactive
Nc1ccccc1C(=O)O,Potency,[1],inactive
same,Potency,[3],inactive
Cc1nc2ccccc2c(=O)n1-c1ccccc1Cl,Potency,[1],inactive
same,activity (max response),[2],-17.2%
same,Potency,[3],inactive
CCN(CC)C(=O)[C@@H]1C=C2c3cccc4[nH]cc(c34)C[C@H]2N(C)C1,Potency,[1],28.4 µM (active)
same,Potency,[3],inactive
CCCC(C)C1(CC)C(=O)N=C(S)NC1=O (configuration not stated),Potency,[1],inactive
same,activity (max response),[2],-0.902%
same,Potency,[3],inactive
CCOP(=S)(OCC)Oc1ccc2c(C)c(Cl)c(=O)oc2c1,Potency,[1],inactive
same,activity (max response),[2],7.58%
same,Potency,[3],inactive
CC(=O)OCC1=C(C(=O)O)N2C(=O)[C@@H](N)[C@H]2SC1,Potency,[1],inactive
same,activity (max response),[2],5.22%
same,Potency,[3],inactive
O=C1c2ccccc2C(=O)C1C(=O)C(c1ccccc1)c1ccccc1,Potency,[1],inactive
same,Potency,[3],23.1 µM (active)
O=C(NC(=O)c1c(F)cccc1F)Nc1cc(Cl)c(OC(F)(F)C(F)C(F)(F)F)cc1Cl (configuration not stated),Potency,[1],11.9 µM (active)
same,Potency,[3],inactive
C[N@@+]1(CC2CC2)CC[C@]23c4c5ccc(O)c4O[C@H]2C(=O)CC[C@@]3(O)[C@H]1C5,Potency,[4],inactive
CC/C=C/C=C/C1(C)OC(OC)=C(C(=O)C2C(C)C(=O)c3cc(OC)c(O)c(O)c3C2(C)O)C1=O (configuration not stated),Potency,[4],10 µM (active)
CC1=CC2/C=C(\C)CCC(O)C(O)/C=C/C(=O)OC23C(=O)NC(CC(C)C)C3C1C (configuration not stated),Potency,[4],7.96 µM (active)
C[C@]12CCC(=O)C=C1CC[C@@H]1[C@H]3CC[C@](C)(O)[C@@]3(C)CC[C@@H]12,Potency,[4],21.9 µM (active)
same,Potency,[5],inactive
same,Potency,[6],inactive
same,Potency,[7],inactive
same,Potency,[8],inactive
same,Potency,[3],28.2 µM (active)
COc1ccc(C23CCC(=O)C=C2N(C)CC3)cc1OC (configuration not stated),Potency,[4],3.66 µM (active)
O=C(C[C@@H]1NCCC[C@H]1O)Cn1cnc2ccccc2c1=O,Potency,[4],0.231 µM (active)
N#Cc1ccccc1-c1cc(-c2ccccn2)cn(-c2ccccc2)c1=O,Potency,[4],inactive
COC1(C[S@@](=O)c2ccccc2)CCN(CCc2c[nH]c3ccc(F)cc23)CC1,Potency,[4],20.6 µM (active)
CC(C)N(CCNC(=O)CN1CCCC1=O)C(C)C,Potency,[4],inactive
same,Potency,[9],inactive
same,Potency,[10],inactive
same,Potency,[6],inactive
same,Potency,[7],inactive
CC1=C2C(=O)C3[C@@H](CC=C4C[C@@H](O)CC[C@@]43C)[C@@H]2CC[C@]12O[C@@H]1C[C@H](C)CN[C@H]1[C@H]2C (some centres not stated),Potency,[4],inactive
CCN1C[C@]2(COC)[C@H](O)C[C@H](OC)[C@]34[C@@H]5C[C@]6(O)[C@H](OC(=O)c7ccccc7)[C@@H]5[C@@](O)([C@H]([C@H](OC)[C@H]23)[C@@H]14)[C@@H](O)[C@@H]6OC,Potency,[4],inactive
COC(=O)C1=COC(C)C2CN3CCC4(C(=O)Nc5ccccc54)C3CC12 (configuration not stated),Potency,[4],14.3 µM (active)
